PubChem BioAssay (NCI)
Compounds without any hit were thinned out: in the full panel of roughly 83,000, 20% have a hit.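 Growth was measured after 48 h exposure to one concentration of compound in 96-well plates. Values under 10 count as active.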 Values without a mark were called inactive. Calls of active or inactive are those of the source.

Key:
Assay in all cases: NCI-60 one-dose screen, 48 h (100 = growth as untreated, 0 = no growth, -100 = all killed)
NCI-H23 lung = details: 10 µM unless noted
NCI-H226 lung = details: 10 µM unless noted
NCI-H322M lung = details: 10 µM unless noted
HOP-62 NSCLC = details: 10 µM unless noted
NCI-H460 lung = details: 10 µM unless noted
HOP-92 NSCLC = details: 10 µM unless noted
NCI-H522 lung = details: 10 µM unless noted
A549/ATCC NSCLC = details: 10 µM unless noted
786-0 renal = details: 10 µM unless noted
COLO 205 colon = details: 10 µM unless noted
DU-145 prostate = details: 10 µM unless noted
K-562 leukemia = details: 10 µM unless noted
MALME-3M melanoma = details: 10 µM unless noted
MDA-MB-231 breast = details: 10 µM unless noted
SF-268 CNS = details: 10 µM unless noted
SF-295 CNS = details: 10 µM unless noted
SF-539 CNS = details: 10 µM unless noted
UACC-257 melanoma = details: 10 µM
M14 melanoma = details: 10 µM unless noted

| Compound | growth (NCI-H23 lung) | growth (NCI-H226 lung) | growth (NCI-H322M lung) [%] | growth (HOP-62 NSCLC) [%] | growth (NCI-H460 lung) | growth (HOP-92 NSCLC) | growth (NCI-H522 lung) | growth (A549/ATCC NSCLC) [%] | growth (786-0 renal) [%] | growth (COLO 205 colon) | growth (DU-145 prostate) [%] | growth (K-562 leukemia) [%] | growth (MALME-3M melanoma) | growth (MDA-MB-231 breast) | growth (SF-268 CNS) [%] | growth (SF-295 CNS) | growth (SF-539 CNS) [%] | growth (UACC-257 melanoma) | growth (M14 melanoma) [%] |
| --- | --- | --- | --- | --- | --- | --- | --- | --- | --- | --- | --- | --- | --- | --- | --- | --- | --- | --- | --- |
| O=c1oc2cc(OS(=O)(=O)c3ccc(F)cc3)ccc2c2c1CCCCC2 | 66.1% | 55.1% | 90.4 | 96.4 | 65.5% | 60% | 49.8% | 55.9 | 76.2 | 24.4% | 78.7 | 31.6 | 83.5% | 90.5% | 86.8 | 63.4% | 78.6 | 62.1% | 69.4 |
| CCCn1c(=S)sc2c(Cl)nc(C)nc21 | 110% | 91.6% | 93.6 | 104 | 88.5% | 99.3% | 33% | 117 | 106 | 43.5% | 124 | 103 | 104% | 89.1% | 98.5 | 101% | 93.3 | – | 101 |
| O=C(Nc1cc(C(F)(F)F)cc(C(F)(F)F)c1)Nc1ccc(OCc2nnc(-c3ccc(Cl)cc3)o2)c(F)c1 | -5.96% (active) | 6.03% (active) | 19.3 | 10.3 | 6.63% (active) | -11.9% (active) | -22.8% (active) | 10.5 | 15.1 | -84.7% (active) | 23.8 | 16.1 | -3.82% (active) | -17% (active) | 25.6 | 8.71% (active) | 10.5 | 2.65% (active) | 18.6 |
| CC(=O)Nc1nc(C(=O)N2N=C(C)/C(=C/c3ccc(Cl)cc3)C2=O)cs1 | 102% | 106% | 99 | 97 | 105% | 95.7% | 44.7% | 103 | 100 | 104% | 103 | 106 | 93.1% | 110% | 96.2 | 98.2% | 107 | 94% | 96.7 |
| O=S(=O)(NCCCNc1nccc(-c2c(-c3ccc(F)c(O)c3)nc3sccn23)n1)c1ccc(Cl)cc1 | 80% | 104% | 98.6 | 96.6 | 86.3% | 74.3% | 57.5% | 76.9 | 110 | 42.6% | 87.4 | 44.2 | 2.69% (active) | 66.4% | 82.8 | 106% | 103 | – | 18.1 |
| Nc1nc(Cl)c2c(ncn2Cc2ccc(CCl)cc2)n1 | 94% | 94.5% | 94.9 | 120 | 93.8% | 54.9% | 76.1% | 83.4 | 103 | 106% | 86.5 | 117 | 94.6% | 88.2% | 91.1 | 52.8% | 82.5 | – | 97.2 |
| COc1cc(C2C=C(C)N=C3SC=CN32)cc(OC)c1OC (stereo not drawn) | 108% | 103% | 105 | 106 | 105% | 91.6% | 97.2% | 107 | 113 | 113% | 112 | 123 | 104% | 100% | 104 | 108% | 116 | 102% | 107 |
| COc1cccc2cc(-c3cc4ccccc4[nH]3)/c(=N/C(=S)Nc3ccccc3)oc12 | 61.8% | 69.9% | 84 | 18.5 | 69.3% | 5.47% (active) | 88.1% | 91.4 | 59.4 | 98.1% | 74.4 | 84.4 | 78.9% | 61.6% | 70.6 | 87.1% | 33 | – | 70.6 |
